The nature of this test: qHTS Assay for Lipid Storage Modulators (AID 1519). As to activity change, negative = inhibition: % is scaled to controls: 0 for no effect and ±100 for the full control effect. Particulars: Drosophila S3 cells, BODIPY lipid droplet/cell ratio, laser cytometry, cells loaded with oleic acid. In outline: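 Cells seeded at 5,000 per well were treated with compounds over a concentration series and loaded with oleic acid (400 uM, as added). Lipid droplet fluorescence (488 nm excitation, 500-530 nm channel) was read by laser-scanning cytometry and normalized to 20 uM Triacsin C.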
For orientation: qHTS replaces the single test concentration by a dilution series.

Where [1] appears, read: measured here: cell count channel max response.
Where [2] appears, read: measured here: lipid channel max response.

Several values for one entry are separate records, joined by “and”; a condition that tells them apart may be missing. Identical values can stand only once. Records with an inconclusive call do not appear. Activity calls are given as the source filed them. Calls follow the shape of the full dose curve.

Consider `C[C@@H]1CCC[C@H](C)N1`, for which, for the setting “at 25.7 µM (top of the series)”, the activity change, negative = inhibition is -3.01% (inactive). Also, the max response reads like this: under setting [1], -4.31%; under setting [2], -8.89%.
Regarding `CCOC(N)=O`, under “at 57.5 µM (top of the series)”, the activity change, negative = inhibition was 5.36% (inactive). Also, the max response is 18.8% under setting [1] and 25.8% under setting [2].
As for `CC(=O)NCc1c(I)c(NC(C)=O)c(I)c(C(=O)O)c1I`, under “at 57.5 µM (top of the series)”, the activity change, negative = inhibition is 14.5% (inactive). Also, the max response by setting is: under setting [1], 17.6%; under setting [2], 37%.
Consider `Cc1cccc(C(=O)O)c1O`, for which, under “at 57.5 µM (top of the series)”, the activity change, negative = inhibition is 6.75% (inactive). Also, the max response is 1.99% under setting [1] and 8.34% under setting [2].
For `CC1CCc2cc(F)cc3c(=O)c(C(=O)O)cn1c23` (configuration not stated) the same measures were 6.51% (inactive), 18.4% and 28.6%.
In the same order, the values of `C/C=C/C(=O)N(CC)c1ccccc1C` are 9.1% (inactive), 2.55% and 11.8%.
On to `NS(=O)(=O)c1cc(C2(O)NC(=O)c3ccccc32)ccc1Cl` (configuration not stated), for which, for the setting “at 57.5 µM (top of the series)”, the activity change, negative = inhibition was 3.99% (inactive). Besides, the max response runs as follows: under setting [1], 20%; under setting [2], 27%.
Consider `O=C(O)c1cc(=O)c2ccccc2o1`, for which the activity change, negative = inhibition (at 57.5 µM (top of the series)) is 0.609% (inactive). Also, the max response amounted to 15.2% under setting [1] and 23.7% under setting [2].
For `NC(=O)c1ccc([N+](=O)[O-])cc1Cl` the same measures were -1.34% (inactive), -11.1% and -9.4%.
For `C=CCSCC1Nc2cc(Cl)c(S(N)(=O)=O)cc2S(=O)(=O)N1` (configuration not stated) the same measures were 8.24% (inactive), 6.41% and 6.24%.
For `Cc1[nH]c(C)c(Cl)c(=O)c1Cl` the same measures were 7.41% (inactive), 4.05% and 14%.
For the compound `O=C(CCBr)N1CCN(C(=O)CCBr)CC1`, the activity change, negative = inhibition (at 57.5 µM (top of the series)) was 9.22% (inactive). Moreover, the max response under setting [1] amounted to 16.2% and the max response under setting [2] stood at 29.1%.
Consider `CCc1cccc(CC)c1NC(=O)CN(CC(=O)O)CC(=O)O`, for which the activity change, negative = inhibition (at 25.7 µM (top of the series)) is 1.96% (inactive). The max response under setting [1] is -4.83% and the max response under setting [2] is -3.06%.
For `Cc1cc(O)cc(C)c1Cl`, under “at 57.5 µM (top of the series)”, the activity change, negative = inhibition was 11.1% (inactive). Further, the max response under setting [1] is -12.4% and the max response under setting [2] is 1.81%.
For `C[n+]1ccccc1/C=N/O` the same measures were 6.44% (inactive), 15.5% and 23.8%.
In the same order, the values of `CN[C@@H]1[C@H](O)[C@H](NC)[C@H]2O[C@@]3(O)C(=O)C[C@@H](C)O[C@H]3O[C@@H]2[C@H]1O` are -5.49% (inactive), 7.5% and 3.08%.
As to `Cc1onc(-c2ccccc2)c1-c1ccc(S(N)(=O)=O)cc1`, the activity change, negative = inhibition (at 57.5 µM (top of the series)) is 13.7% (inactive). The max response runs as follows: under setting [1], 11.6%; under setting [2], 23.9%.
Turning to `CC(=O)SC[C@@H](Cc1ccccc1)C(=O)NCC(=O)OCc1ccccc1`, the activity change, negative = inhibition (at 25.7 µM (top of the series)) was -7.97% (inactive). Also, the max response is, setting by setting: under setting [1], -8.69%; under setting [2], -18.1%.
On to `Cc1ccsc1/C=C/C1=NCCCN1C`, for which the activity change, negative = inhibition (at 57.5 µM (top of the series)) was 7.06% (inactive). The max response by setting is: under setting [1], 12.1%; under setting [2], 23.6%.
In the same order, the values of `CNCc1ccccc1` are 4.39% (inactive), 16% and 24.6%.
As for `CCOC(=O)[C@H](CCc1ccccc1)N[C@@H](C)C(=O)N1CCC[C@H]1C(=O)O`, the activity change, negative = inhibition (at 25.7 µM (top of the series)) was 0.997% (inactive). For the same compound, the max response under setting [1] is -1.26% and the max response under setting [2] stood at 0.539%.
As for `CC(C)(C)C(=O)OCOC(=O)[C@@H]1N2C(=O)[C@@H](NC(=O)[C@H](N)c3ccccc3)[C@H]2SC1(C)C`, the activity change, negative = inhibition (at 25.7 µM (top of the series)) is 2.04% (inactive). The max response is -13% under setting [1] and -12.6% under setting [2].
On to `COc1ccccc1OCC(O)CO` (configuration not stated), for which the activity change, negative = inhibition (at 57.5 µM (top of the series)) is 8.3% (inactive). Moreover, the max response reads like this: under setting [1], -0.08%; under setting [2], 10.1%.
In the same order, the values of `CN1CCCN=C1COC(=O)C(O)(c1ccccc1)C1CCCCC1` (configuration not stated) are 5.7% (inactive), 7.14% and 15.3%.
For `CC(N)CCCC(C)(C)O` (configuration not stated) the same measures were 4.55% (inactive), 25.6% and 35.7%.
Take `CC(=O)Oc1cccc(O)c1`: the activity change, negative = inhibition (at 57.5 µM (top of the series)) was 7.58% (inactive). The max response by setting is: under setting [1], 7.77%; under setting [2], 18.4%.
For `CC(C)=CCC/C(C)=C/CO` the same measures were 10.2% (inactive), 14.3% and 29.9%.
Consider `O=C(Cn1ccnc1[N+](=O)[O-])NCCO`, for which the activity change, negative = inhibition was -0.0007% (inactive) (at 25.7 µM (top of the series)) and 2.99% (inactive) (at 57.5 µM (top of the series)). Further, the max response is -9.52% and 14.9% under setting [1]; -8.62% and 19.4% under setting [2].
Take `CC[N+](C)(CC)CCOC(=O)C1c2ccccc2Oc2ccccc21`: the activity change, negative = inhibition (at 25.7 µM (top of the series)) was -1.37% (inactive). The max response runs as follows: under setting [1], -9.32%; under setting [2], -11.4%.
On to `NC(=O)NC1NC(=O)NC1=O` (configuration not stated), for which the activity change, negative = inhibition (at 57.5 µM (top of the series)) was 4.87% (inactive). Moreover, the max response under setting [1] was determined as 2.56% and the max response under setting [2] stood at 9.47%.
In the same order, the values of `C[C@@H](N)C(=O)O` are -5.25% (inactive), -10.1% and -15.3%.
Take `CN/C(=C\[N+](=O)[O-])NCCSCc1csc(CN(C)C)n1`: the activity change, negative = inhibition (at 25.7 µM (top of the series)) is -0.861% (inactive). Also, the max response was -17.1% under setting [1] and -17.9% under setting [2].
For `CCN(CC)CCc1nc(-c2ccccc2)no1` the same measures were -4.73% (inactive), -16% and -19.5%.
For `O=C(O)COC(=O)Cc1ccccc1Nc1c(Cl)cccc1Cl` the same measures were 1.87% (inactive), -9.2% and -7.55%.
For `O=C(O)c1ccccc1OP(=O)(O)O` the same measures were 1.48% (inactive), 3.1% and 4.99%.
With `Cc1cc(NC(=O)C2=C(O)c3ccccc3S(=O)(=O)N2C)no1`, the activity change, negative = inhibition (at 25.7 µM (top of the series)) is -0.235% (inactive). Moreover, the max response is -4.56% under setting [1] and -5.22% under setting [2].
On to `CCCCCC(C)N` (configuration not stated), for which, where the note is “at 57.5 µM (top of the series)”, the activity change, negative = inhibition was -8.69% (inactive). The max response by setting is: under setting [1], -12.5%; under setting [2], -21.2%.
For `COc1ccc2cc(CCC(C)=O)ccc2c1`, the activity change, negative = inhibition (at 25.7 µM (top of the series)) is 1.09% (inactive). For the same compound, the max response is -11.1% under setting [1] and -11.1% under setting [2].
As to `Cc1c(NC(C)C)c(=O)n(-c2ccccc2)n1C`, the activity change, negative = inhibition by setting is: (at 25.7 µM (top of the series)) 1.53% (inactive); (at 57.5 µM (top of the series)) 9.46% (inactive). Besides, the max response is, setting by setting: under setting [1], 12.2% and 13.2%; under setting [2], 14.1% and 25.6%.
In the case of `CC[N+](CC)(CC(=O)Nc1c(C)cccc1C)Cc1ccccc1`, under “at 25.7 µM (top of the series)”, the activity change, negative = inhibition was -1.02% (inactive). For the same compound, the max response is -6.23% under setting [1] and -4.81% under setting [2].

Source of the values: PubChem BioAssay (NCATS).
